Reference: ChEMBL document CHEMBL4513216, “Probing the Open Global Health Chemical Diversity Library for Multistage-Active Starting Points for Next-Generation Antimalarials” (ACS Infect Dis, 2020)
The campaign covered roughly 69,000 compounds. About 8,600 (12%) showed an effect of 50% or more. Many of the other results were omitted from the sample, so strong results are more common in it than they were.

System: Plasmodium berghei
Experiment: Screen against P. berghei liver stage (PbLuc), transformed with Luciferase, at 10uM
Format: functional, HepG2
Details: tested at 10 uM

Row | SMILES | INHIBITION [%]
1 | Cc1cnn(CC(C)NCc2csc(-c3cnn(C)c3)n2)c1 (configuration not stated) | 47.1
2 | Cn1cc(NC(=O)N2CCCC2c2cccnc2)ccc1=O (configuration not stated) | -72.2
3 | CC(CN1CCOC1=O)NC(=O)c1cccc(C#N)c1 (configuration not stated) | 42.1
4 | C=Cn1cc(CN2CCN(CC3(c4ccccc4)CC3)CC2)c(C)n1 | 26.57
5 | CNCC(=O)Nc1cccc(-c2cnc(NCCS(C)(=O)=O)nc2)c1 | 45.6
6 | NC(=O)N1CC[C@@H]2O[C@H](COCC(=O)N3CCCC3)CC[C@@H]21 | -27.9
7 | Cn1ccnc1CN(CCCO)C1CCCc2ccccc21 (configuration not stated) | -26.8
8 | CN(c1cccnn1)[C@@H]1CC[C@@H]2CN(Cc3ccccc3C(=O)O)C[C@@H]21 | 19.65
9 | CN1CCOCC12CCN(Cc1nccs1)CC2 | 0.804
10 | Cc1nc(NCc2ccc(F)cc2)cc(C(=O)N2CCOCC2)n1 | -10.1
11 | CCC(CO)NCc1ccc(-c2ccc(F)cc2)o1 (configuration not stated) | 14.4
12 | CN(Cc1nnc2ccccn12)C(=O)CCC1CCCC1 | 54.7
13 | Cc1nc2[nH]cnc(Nc3cc(C)n(C)n3)c-2n1 | -6.42
14 | CN1CCN(Cc2cn3c(n2)CNCC3)CC1 | 36.4
15 | O=C(CCc1cc2n(n1)CCCNC2)NCCCSC1CCCCC1 | 40.3
16 | CC(C)Oc1ncccc1CNC(=O)N1CCOCC1 | 65.6
17 | CC(C)N(CCO)C(=O)C1CCC(=O)N(CCc2ccc(Cl)cc2)C1 (configuration not stated) | 26.6
18 | COc1cccc(CN(Cc2ncc[nH]2)Cc2ccco2)c1 | 28.3
19 | O=C(CN1CCCC1CC(=O)c1ccccc1)NCc1ccccn1 (configuration not stated) | 1.93
20 | CCOc1ccc(C2c3c(N)nc(SC)nc3N=C3COC(=O)C32)cc1 (configuration not stated) | -44.5
21 | Nc1nnc(Cn2nnc(-c3ccccc3F)n2)s1 | 61.8
22 | CN(C)CCCNC(=O)c1nnsc1-c1ccccc1 | 15.9
23 | O=C(CN1CCCC(c2ccn[nH]2)C1)Nc1nncs1 (configuration not stated) | 56.3
24 | CC(C)NC(=O)C1c2c(ncn2C(C)C)CCN1Cc1ccccc1 (configuration not stated) | 8.67
25 | CCCN(C)S(=O)(=O)N1CCCC1c1ccco1 (configuration not stated) | 10.47
26 | CC(c1ccccn1)N(C)Cc1cccc(C(=O)Nc2nccn2C)c1 (configuration not stated) | 9.57

Row | SMILES | INHIBITION [%]
27 | Cc1cc(CN(C)CC2(O)CCCN(CCC3CCCCC3)C2=O)no1 (configuration not stated) | 32.3
28 | Cc1cnc(CN(C)C2CCCN(Cc3noc(C4CC4)n3)C2)cn1 (configuration not stated) | 10
29 | CN(Cc1ccc2c(c1)OCO2)C(=O)C1CC(c2cccc(F)c2)=NO1 (configuration not stated) | -14.3
30 | CNC(=O)[C@@H]1CC[C@@H]2[C@@H](CCN2C(=O)N(C)C)O1 | 58.5
31 | COCC(=O)N1CCN(S(=O)(=O)c2ccccc2)[C@@H](C(=O)OC)C1 | -33
32 | O=C1[C@@H]2C[C@H](O)CCN2C(=O)CN1CCSc1ccccn1 | -19.41
33 | CC(=O)N1CCCCCC1C1CCN(Cc2nc(C(C)C)no2)CC1 (configuration not stated) | 8.11
34 | O=C(Cc1cn2ccccc2n1)N1CCCC(n2ccnc2)C1 (configuration not stated) | -43.6
35 | CN(C)CCN1C[C@@H]2CN(C(=O)C3CC=CC3)C[C@@H]2C1=O | 8.31
36 | O=C(c1ccc(=O)[nH]n1)N1CCC(CN2CCOCC2)CC1 | -40.5
37 | CC(C)c1nc(CN2CCN(C(=O)CN3CCOCC3)CC2)no1 | 13.3
38 | O=C(CCc1nccs1)N1CCN(c2ccccn2)CC1 | 51.1
39 | O=C(NCCn1ccnc1)c1ccn(-c2ccccc2)n1 | 1.78
40 | Cc1cc(-c2cc3nc(C)c(C)c(NCC4COCCO4)n3n2)no1 (configuration not stated) | 8.57
41 | CN(CC1CCN(CCO)CC1)CC(O)c1ccc(F)cc1 (configuration not stated) | 34.1
42 | CN(Cc1n[nH]c2c1CCC2)C(=O)CCc1cc2n(n1)CCCNC2 | 0.72
43 | CCc1nccn1CCC(=O)N1CC(=O)N(c2ccccc2C)CC1C (configuration not stated) | 49.9
44 | O=C1NCC2(CCCN(C(=O)c3ccc4c(c3)CCCO4)CC2)O1 (configuration not stated) | 38.3
45 | COc1ccnc(N2CCC(OCCN3CCCCC3)C2)n1 (configuration not stated) | 42.4
46 | Cn1cnnc1C1CCCN(C(=O)COc2ccccc2Cl)C1 (configuration not stated) | -37.7
47 | Cc1ccccc1CSc1nc(N)cc(N2CCCC(C(N)=O)C2)n1 (configuration not stated) | 41.3
48 | COc1cc(CNCCn2ccnc2)cc2c1OCO2 | 17.4
49 | CN(C(=O)Cn1nnnc1C(C)(C)C)c1ccccc1 | 50.8
50 | CN(Cc1cn2c(n1)CN(C1CCOC1)CC2)Cc1ccco1 (configuration not stated) | 10
51 | CN(C)c1ccc(CNc2cncc(-n3cccn3)n2)cc1 | 49.6
52 | Cc1nn(CCO)cc1CN1CCC(C(C)N2CCCC2)CC1 (configuration not stated) | 32.5
